Structures can show the parent of a compound that is named as a salt. ± gives the standard deviation.
Tested on: THP-1
Assay: THP-1 cell loss relative to DMSO control; higher = more host cell loss (toxicity); extreme values may be limits of the assay
Conditions: 10 µM; 4 days; infection: M. tuberculosis H37Rv
Method: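 OICR kinase inhibitor library screened in duplicate at 10 uM against M. tuberculosis-infected THP-1 macrophages, 4 days at 37 C. THP-1 cell loss (cytotoxicity or loss of adherence) was quantified from Hoechst-stained nuclei counts by high-content imaging and normalised to the 1% DMSO control; 100 = complete loss of host cells.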

| Compound | THP-1 cell loss |
| --- | --- |
| COc1cc(F)c(F)c(Nc2ccc(I)cc2F)c1NS(=O)(=O)C1(C[C@H](O)CO)CC1 | 84.9 ± 1% |
| COc1cc2nccc(Oc3ccc(NC(=O)Nc4ccc(F)cc4F)c(F)c3)c2cc1OC | 8.51 ± 5.2% |
| Cc1ccc(NC(=O)c2cccc(N(C)C)c2)cc1NC(=O)c1ccc(O)cc1 | 3.71 ± 3.8% |
| CN(C)S(=O)(=O)c1ccc2c(c1)/C(=C/c1cc3c([nH]1)CCCC3)C(=O)N2 | 7.5 ± 1.4% |
| CC(NC(=O)C(C#N)=Cc1ccc(O)c(O)c1)c1ccccc1 (stereo not given) [Tyrphostin B44] | 3.72 ± 5.3% |
| COc1cc(Nc2ncc(F)c(Nc3ccc4c(n3)N(COP(=O)(O)O)C(=O)C(C)(C)O4)n2)cc(OC)c1OC | 59.6 ± 57% |
| CCc1cncnc1N1CCN(Cc2nc3ccc(C(F)(F)F)cc3[nH]2)CC1 | 92.6 ± 10% |
| C=CC(=O)Nc1cc2c(Nc3ccc(F)c(Cl)c3)ncnc2cc1C#CC(C)(C)N1CCN(C)CC1 | 100% |
| CCn1c(-c2nonc2N)nc2cnc(Oc3cccc(NC(=O)c4ccc(OCCN5CCOCC5)cc4)c3)cc21 | 83.5 ± 23% |
| C[C@@H](Oc1cc(-c2cnn(C3CCNCC3)c2)cnc1N)c1c(Cl)ccc(F)c1Cl | 33.8 ± 9.9% |
| NC(=O)Nc1cc(-c2cccc(F)c2)sc1C(=O)N[C@H]1CCCNC1 [AZD-7762 hydrochloride] | 100% |
| CNS(=O)(=O)Nc1nccc(Cc2c(C)c3ccc(Oc4ncccn4)cc3oc2=O)c1F | 100% |
| N#C/C(=C\c1ccc(O)c(O)c1)C(=O)NCc1ccccc1 | 0.71 ± 1% |
| O=c1cc(-c2cccc3c2Sc2ccccc2S3)oc(N2CCOCC2)c1 | 26.6 ± 14% |
| C[C@@H]1CCN(C(=O)CC#N)C[C@@H]1N(C)c1ncnc2[nH]ccc12 | 9.64 ± 8.9% |
| CCCCCCCC(=O)OCCOC(=O)CCCCCCC [Dioctanoylglycol] | 4.61 ± 6.5% |
| Nc1ccc(C(=O)Nc2cccc(-c3nc(N4CCOCC4)c4oc5ncccc5c4n3)c2)cn1 | 43 ± 2.2% |
| Fc1ccc(Cl)cc1-c1nc(Nc2ccncc2)c2nccnc2n1 | 7.31 ± 3.9% |
| O=C1Cc2c([nH]c3ccc(Br)cc23)-c2ccccc2N1 [Kenpaullone] | 100% |
| Oc1c2ccccc2c2c3c(cccc13)N=N2 | 19.8 ± 16% |

| Compound | THP-1 cell loss |
| --- | --- |
| CN1CCC(CNc2ccc3ncc(-c4cccc(OC(F)(F)F)c4)n3n2)CC1 | 55.8 ± 30% |
| Cc1ccc(Nc2nccc(N(C)c3ccc4c(C)n(C)nc4c3)n2)cc1S(N)(=O)=O [Pazopanib hydrochloride] | 100% |
| Cc1cc(F)c(Nc2ncnc3cc(OCc4ccccc4)ccc23)cc1O | 5.29 ± 7.5% |
| Cc1csc(-c2nnc(Nc3ccc(Oc4ncccc4-c4ccnc(N)n4)cc3)c3ccccc23)c1 | 62.4 ± 53% |
| CC1(C)CNc2cc(NC(=O)c3cccnc3NCc3ccncc3)ccc21 [Motesanib diphosphate salt] | 4.91 ± 6.9% |
| O=C(Nc1nc2ccccc2n1CCN1CCOCC1)c1cccc([N+](=O)[O-])c1 [IRAK-1/4 Inhibitor I] | 2.5 ± 3.5% |
| COc1cc(OC)c(/C=C/S(=O)(=O)Cc2ccc(OC)c(NCC(=O)O)c2)c(OC)c1 | 44.7 ± 2.4% |
| CCCCCCCCCCCCCCCCn1cc[n+](Cc2ccccc2)c1C | 100% |
| Nc1nccc(Oc2ccc(NC(=O)c3c[nH]cc(-c4ccc(F)cc4)c3=O)cc2F)c1Cl | 48.1 ± 23% |
| COc1cc2c(Oc3ccc(NC(=O)C4(C(=O)Nc5ccc(F)cc5)CC4)cc3F)ccnc2cc1OCCCN1CCOCC1 | 100% |
| CO[C@@H]1[C@H](N(C)C(=O)c2ccccc2)C[C@H]2O[C@]1(C)n1c3ccccc3c3c4c(c5c6ccccc6n2c5c31)C(=O)NC4 | 30.8 ± 4.7% |
| CC(C)(C)c1cnc(CSc2cnc(NC(=O)C3CCNCC3)s2)o1 | 100% |
| N#Cc1c(NC(=O)c2cccc3ccccc23)sc2c1CCCC2 | 60.6 ± 15% |
| Cc1cn(-c2cc(NC(=O)c3ccc(C)c(Nc4nccc(-c5cccnc5)n4)c3)cc(C(F)(F)F)c2)cn1 [Nilotinib] | 75.3 ± 35% |
| COc1cc2ncnc(Nc3ccc(Oc4ccccc4)cc3)c2cc1OC | 0% |
| COc1ccc(CNC(=O)Nc2ncc([N+](=O)[O-])s2)cc1 | 80.8 ± 27% |
| O=C(CO)N1CCC(c2n[nH]c(-c3ccc(Cl)cc3)c2-c2ccncn2)CC1 | 11.1 ± 0.43% |
| Cc1cc(C)c(/C=C2\C(=O)Nc3ccccc32)[nH]1 | 34.2 ± 39% |
| Cn1cc(-c2ccc3nnc(Sc4ccc5ncccc5c4)n3n2)cn1 | 10.4 ± 3.7% |
| CC[C@@H]1/C=C(\C)C[C@H](C)C[C@H](OC)[C@H]2O[C@@](O)(C(=O)C(=O)N3CCCC[C@H]3C(=O)O[C@H](/C(C)=C/[C@@H]3CC[C@H](Cl)[C@H](OC)C3)[C@H](C)[C@@H](O)CC1=O)[C@H](C)C[C@@H]2OC [Pimecrolimus] | 28.5 ± 3% |
